# Screening results from PubChem.
# Compounds with a hit are over-represented: about 6.8% of the library has one in this group of screens.
# PTAP TSG101 blk: blocks PTAP/TSG101 interaction to inhibit HIV-1 budding; Q99816; Fluorescence polarization, FITC-PTAP peptide / Tsg101 binding; Potency, µM (doses to about 115 µM), actives largely listed as inhibitors; 340,000 tested, under 10 active; active = well fitted inhibition curve with a large enough effect in the main read-out, with a control signal flat, not every such curve was filed as active; inconclusive = small, poorly fitted or top-dose-only effect, or effect the other way, or a change in a side signal; inactive = no such curve, though single readings can be large or run the other way
# Target sequence (Q99816 whole entry, looked up): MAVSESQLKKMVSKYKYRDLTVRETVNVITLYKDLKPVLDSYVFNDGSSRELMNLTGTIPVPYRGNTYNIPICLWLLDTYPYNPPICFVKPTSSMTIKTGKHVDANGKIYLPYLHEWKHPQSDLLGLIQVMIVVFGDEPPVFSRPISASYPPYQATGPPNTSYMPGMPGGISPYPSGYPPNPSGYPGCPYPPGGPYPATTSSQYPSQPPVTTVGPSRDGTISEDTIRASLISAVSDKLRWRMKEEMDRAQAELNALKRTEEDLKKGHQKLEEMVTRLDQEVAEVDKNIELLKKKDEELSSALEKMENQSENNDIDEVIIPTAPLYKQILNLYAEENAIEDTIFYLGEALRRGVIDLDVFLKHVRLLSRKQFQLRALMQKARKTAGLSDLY
#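 FP read-out: FITC-PTAP peptide, 50 nM final, binding Tsg101 binding domain, 10 uM final; 20 min, r.t.; 10 mM HEPES pH 7.5, 0.15 M NaCl, 0.01% Tween 20, 3 mM EDTA, 0.1 mM TCEP.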
# KB-3-1 cytotox: KB-3-1 parental cell cytotoxicity | KB-3-1 viability, CellTiter-Glo ATP luminescence, 72 h | Potency, µM (top dose mostly 46.1 µM), most hits filed as cytotoxic | 1.4% of 400,000 active | AID 1347075; note: nearly all actives have a fitted effect of over 60% in size
#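 Parental KB-3-1 viability, qHTS format: 72 h compound exposure, 37 °C; CellTiter-Glo; media-only wells and DMSO plates as controls; concentration-effect fits on corrected data.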
# MCF10A rerep: inducers of DNA re-replication in MCF 10A breast cells. AID 624296. 2.9% of 350,000 active. Potency, µM (doses to about 46.1 µM), most hits filed as activators. MCF 10A DNA re-replication, Hoechst nuclear intensity, 48 h; note: nearly all actives have a fitted effect of over 50% in size
# KB-V1 cytotox: KB-V1 MDR subline cytotoxicity; KB-V1 MDR cells viability, CellTiter-Glo, 72 h; Potency, µM (highest dose often 46.1 µM), most hits filed as cytotoxic; 3.4% of 400,000 active; AID 1347076; note: nearly all actives have a fitted effect of over 60% in size
#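 Potencies derive from concentration-effect curves fitted to normalized luminescence (CellTiter-Glo) of KB-V1 cells treated for 72 h at 37 degrees C in phenol-red-free DMEM containing 10% FBS.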
# PINK1 modulator: modulators of PINK1 expression. PINK1 immunofluorescence, high-content cytometry, 24 h. Potency, µM (series often up to 76.6 µM), most hits filed as activators. 0.2% of 410,000 active. AID 624263; active = well fitted activation curve with a large enough effect; inconclusive = small, poorly fitted or top-dose-only effect; cell line not stated here; note: nearly all actives have a fitted effect of over 65% in size
#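 Readout is PINK1 immunofluorescence, quantified alongside mitochondrial, cell and nuclear markers by laser-scanning microplate cytometry. Cells from a stable line were exposed to compound titrations (5 concentrations) for 24 hours, with CCCP controls.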
# SW480 rerep: induces DNA re-replication in SW480 colon adenocarcinoma cells. SW480 DNA re-replication, Hoechst DNA content imaging, 48 h. Potency, µM (series often up to 46.1 µM), hits mostly activators. 1.8% of 340,000 active. AID 624297; note: nearly all actives have a fitted effect of over 55% in size
#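 Quantitative HTS format with DMSO vehicle controls; 48 hr drug incubation at 37 C, then 40 min Hoechst staining and scanning imager measurement at 405 nm excitation.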
# Numbers stand for hits; n = inactive; u = inconclusive; x = not tested or not shown; ! = a repeat was not active. Unless noted, calls come from the whole dose curve; as a rule, active = well fitted curve in the direction sought with a large enough effect; inconclusive = small, poorly fitted or top-dose-only effect, or another doubt; inactive = no such curve, though single readings can be large; an effect the other way counts as inactive or inconclusive.
SMILES,PTAP TSG101 blk,KB-3-1 cytotox,MCF10A rerep,KB-V1 cytotox,PINK1 modulator,SW480 rerep
CN(c1nnc(NC(=O)Nc2ccccc2C(F)(F)F)s1)C1CCCCC1,x,n,x,n,n,x
C[C@H](c1ccccc1)N1C[C@@H](COCc2ccccc2)Oc2cc(N3CC[C@H](N(C)C)C3)ccc2S1(=O)=O,x,n,x,23µM,n,x
CCOC(=O)CC(=O)CSc1nc(CC)c(C)cc1C#N,n,n,n,n,n,23µM
COC(=O)c1c(OCc2ccccn2)cc(=O)n2c1CCN(C(=O)c1n[nH]c3c1CCCC3)CC2,x,x,x,x,n,x
Nc1nc(-c2ccccc2)c(-c2ccc([N+](=O)[O-])cc2)s1,n,n,n,n,n,n
CC(C)(CNS(=O)(=O)c1ccc2c(c1)OCCO2)N1CCOCC1,n,n,n,n,n,n
CCOC(=O)c1[nH]c(C)c(C(=O)OCC(=O)NC(C)c2ccc(F)cc2)c1C (stereo not drawn),n,1.8µM,u,n,n,9.2µM
CCC1(C2CCN(C(=O)c3ccccc3C)CC2)NC(=O)N(CCc2scnc2C)C1=O (stereo not drawn),x,x,x,x,n,x
Cc1ccc(NC(=O)c2nnn(Cc3cccc(C(F)(F)F)c3)c2N)c(C)c1,x,n,x,n,n,x
Cc1cc(N2CCN(C)CC2)nc2ccc(NC(=S)N3CCN(c4ccc(Cl)cc4)CC3)cc12,n,n,29.1µM,n,n,11.6µM
COc1ccc(-c2cn3nc(N4CCCC(C(=O)Nc5cc(C)cc(C)c5)C4)sc3n2)cc1 (stereo not drawn),x,n,x,n,n,x
Cc1cccc(Cn2ccc(NC(=O)c3ccc4c(c3)OCO4)n2)c1,n,n,n,18µM,n,n
COc1ccc(NS(=O)(=O)c2ccc(N/N=C(\C)c3ccncc3)c([N+](=O)[O-])c2)cc1,n,u,u,n,n,u
COc1ccc(/C=C/C(=O)Nc2nc3n(n2)C(c2ccc(F)cc2)C=C(c2ccccc2)N3)cc1 (stereo not drawn),x,n,x,n,n,x
COc1ccc(Br)cc1Cn1nnc(C(=O)Nc2cccc(SC)c2)c1N,x,n,x,n,n,x
Cc1nn(-c2ccc(F)cc2)c(-n2cccc2)c1C(=O)N1CCN(c2ccccc2F)CC1,x,u,x,10µM,n,x
COC(=O)c1cccc(NC(=O)NC(=O)c2ccccc2Cl)c1,n,n,n,n,u,n
O=C(c1cccs1)N1CCCc2cc(NS(=O)(=O)c3ccc(Cl)cc3)ccc21,x,n,x,n,n,x
O=C1/C(=C\c2cc(Br)cc(Br)c2O)SC(=S)N1Cc1ccccc1,n,u,9.2µM,n,u,n
Nn1c(SCC(=O)NCc2ccccc2)nnc1C1CC1,n,n,n,n,5.01µM,n
CCCN1C(=O)/C(=N\OCC(=O)NC23CC4CC(CC(C4)C2)C3)c2ccccc21,n,n,n,16.4µM,n,n
CCOC(=O)C1=C(C)Nc2sc(C(=O)c3ccc(OC)cc3)c(N)c2C1c1ccc(C(=O)OC)cc1 (stereo not drawn),n,n,11.6µM,n,n,13µM
CCc1cc2c(=O)c(-c3nc4ccccc4[nH]3)coc2cc1OC(=O)N1CCOCC1,n,u,u,3.3µM,n,n
Cc1sc2nc(CN3CCCC3)nc(N3CCN(S(=O)(=O)c4cccs4)CC3)c2c1C,n,u,n,18µM,n,n
O=S(=O)(Nc1ccc(-c2cn3ccccc3n2)cc1)c1ccccc1,n,n,n,n,n,n
SMILES,PTAP TSG101 blk,KB-3-1 cytotox,MCF10A rerep,KB-V1 cytotox,PINK1 modulator,SW480 rerep
CSc1ccc(NC(=O)Nc2cccn(Cc3ccccc3)c2=O)cc1,n,8.2µM,n,3.7µM,n,n
COc1ccccc1NC(=S)NCCSc1ccc(Cl)cc1,n,n,n,n,n,u
O=C(Nc1ccc(Cn2cccn2)cc1)c1ccc(COc2cccc(Br)c2)cc1,n,0.73µM,u,9.2µM,n,n
CCCCC(=O)NC(=S)Nc1cccc(Cl)c1N1CCCCC1,n,n,u,21µM,u,n
O=C(CCn1c(=O)oc2ccccc21)N1CCN(c2ccccc2F)CC1,n,n,n,23µM,n,n
O=C1CC(C(=O)N2CCOc3ccc(CN4CCC(Oc5cccnc5)CC4)cc3C2)c2ccccc21 (stereo not drawn),x,x,x,x,n,x
COc1cc(C2C=C(C34CC5CC(CC(C5)C3)C4)NC(=S)N2)cc(OC)c1OC (stereo not drawn),n,u,n,u,n,u
CN(C)C(=O)/C(=C/c1cn(-c2ccccc2)nc1-c1cccc([N+](=O)[O-])c1)NC(=O)c1ccccc1,n,n,n,n,n,n
O=C1OCCN1C(=O)[C@H]1[C@H](c2ccc(Cl)cc2)C(c2ccccc2)=NN1c1ccccc1,n,n,u,n,n,u
c1ccc(-c2cn(-c3ccccc3)c3[n+]2CCCS3)cc1,n,u,n,n,n,n
CCCN(CCC)c1nn2c(=O)c(C(=O)NCc3cccc(OC)c3)cnc2s1,x,x,x,x,n,x
Cc1c(C(=O)NCCc2ccc(S(N)(=O)=O)cc2)sc2nc3n(c(=O)c12)CCCC3,x,n,x,n,n,x
CCCCn1c(O)c(N=NC(=O)c2ccco2)c2ccccc21,n,n,u,16µM,n,n
CCc1ccccc1NC(c1nnc(-c2cccc(F)c2)o1)c1ccc(F)cc1Cl (stereo not drawn),x,n,x,n,n,x
Cc1ccc(Nc2ncccc2C(=O)O)cc1C,n,n,n,n,n,n
CCc1ccc2oc(C(=O)N3CCN(c4ccccc4OC)CC3)cc(=O)c2c1,n,18µM,12µM,23µM,n,u
CC(=O)Nc1ccc(C=NNc2ccc([N+](=O)[O-])cn2)cc1,n,n,n,n,u,n
CCc1c(C)nc2ncnn2c1Nc1ccc(C)cc1,n,n,n,n,n,n
Cc1nn(CC(=O)NCc2ccc(-n3cccn3)cc2)c(C)c1[N+](=O)[O-],n,n,n,n,n,0.517µM
CCC1CSC(Nc2ccc(C(=O)/C=C/c3ccc(OC)c(OC)c3)cc2)=N1 (stereo not drawn),n,u,u,2.9µM,n,u
COc1ccc(Cl)cc1NC(=O)c1nc(S(C)(=O)=O)ncc1N(Cc1ccc(C)cc1)Cc1ccco1,x,x,x,x,n,x
COc1cccc(-c2cc(NC=O)c3ncc(-c4cc(OC)c(OC)c(OC)c4)n3c2)c1,x,1µM,x,2.1µM,n,x
CCOP(=O)(OCC)C(NC(=O)Nc1cccc(Cl)c1)C(N)=O (stereo not drawn),n,n,n,u,n,1.5µM
CCOc1ccc(NC(=S)Nc2ccc3nsnc3c2)cc1,n,n,u,n,n,21µM
CCOc1ccccc1N(C(=O)c1snc(C(N)=O)c1N)C(C(=O)NCCC(C)C)c1ccco1 (stereo not drawn),n,n,n,13µM,n,n
CCOC(=O)c1c(C)[nH]c(C)c1C(=O)Cn1nnc(-c2ccccc2C)n1,n,n,21µM,16µM,n,n
